Experimental data: PubChem BioAssay AID2629 (Broad Institute, 2010)
In all, about 320,000 compounds went through this assay and about 1,900 (0.59%) were called active. No stated cut-off is given here; in the data, active means inhibition mostly above about 10% (no sharp cut-off); inactive means mostly below about 6.7%. Many of the other results were omitted from the sample, so actives are more common in it than they were.

target: Protein LANA1 (Human herpesvirus 8 type P (isolate GK18)) (UniProt Q9QR71); assay: blockers of LANA interaction with H2A/H2B – biochemical, FP readout, HTS, primary screen (AID 2629); conditions: cell-free LANA-H2A/H2B peptide, fluorescence polarization, stronger effect = higher value, concentration not given here
Sequence (Q9QR71 whole entry, looked up): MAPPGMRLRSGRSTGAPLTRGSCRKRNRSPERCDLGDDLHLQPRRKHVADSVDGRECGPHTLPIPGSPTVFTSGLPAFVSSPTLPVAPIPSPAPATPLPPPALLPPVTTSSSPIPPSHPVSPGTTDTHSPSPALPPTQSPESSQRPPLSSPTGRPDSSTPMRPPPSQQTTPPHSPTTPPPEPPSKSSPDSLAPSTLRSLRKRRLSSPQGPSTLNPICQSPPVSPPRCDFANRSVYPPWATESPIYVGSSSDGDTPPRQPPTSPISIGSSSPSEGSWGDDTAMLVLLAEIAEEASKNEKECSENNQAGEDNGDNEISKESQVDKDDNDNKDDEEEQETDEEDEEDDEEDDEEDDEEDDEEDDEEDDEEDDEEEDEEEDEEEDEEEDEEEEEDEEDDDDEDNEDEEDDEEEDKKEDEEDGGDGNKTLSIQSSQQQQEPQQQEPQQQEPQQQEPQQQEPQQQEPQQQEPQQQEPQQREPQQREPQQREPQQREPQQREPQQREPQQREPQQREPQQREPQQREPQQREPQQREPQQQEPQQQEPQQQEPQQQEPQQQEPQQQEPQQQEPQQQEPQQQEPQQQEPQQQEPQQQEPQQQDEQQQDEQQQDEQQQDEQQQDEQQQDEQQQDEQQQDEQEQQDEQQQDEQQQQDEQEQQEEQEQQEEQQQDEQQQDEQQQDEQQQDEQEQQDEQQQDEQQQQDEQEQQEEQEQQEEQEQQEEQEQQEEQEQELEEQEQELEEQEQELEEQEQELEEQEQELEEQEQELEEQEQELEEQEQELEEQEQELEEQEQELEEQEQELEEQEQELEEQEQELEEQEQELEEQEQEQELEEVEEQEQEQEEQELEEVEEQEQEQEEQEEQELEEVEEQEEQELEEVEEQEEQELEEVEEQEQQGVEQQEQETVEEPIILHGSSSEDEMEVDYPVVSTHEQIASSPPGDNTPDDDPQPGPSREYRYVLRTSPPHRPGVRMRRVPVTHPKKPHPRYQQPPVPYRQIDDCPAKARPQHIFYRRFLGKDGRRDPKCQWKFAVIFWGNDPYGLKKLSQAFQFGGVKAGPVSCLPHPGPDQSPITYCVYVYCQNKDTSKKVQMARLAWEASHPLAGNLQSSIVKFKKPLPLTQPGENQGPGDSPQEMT

inhibition, active:
CC(=O)Nc1cccc(-c2nc3ccccc3s2)c1C 55.2%
CC(=O)Nc1cccc(NC(=O)c2c(-c3ccccc3)noc2C)c1 18.3%
Cc1ccc(NC(=O)c2sc3nc(N)c(C#N)cc3c2N)cc1 14.6%
CCn1ccnc1CN1CCCC(C(=O)c2ccc3c4c(cccc24)CC3)C1 (configuration not stated) 25.9%
COc1ccc(/C(C)=N/N2CCOCC2)c(O)c1 25.4%
N#CC1=C(SCc2ccccc2)NC(=O)C(C#N)C12CCCC2 (configuration not stated) 15%
COc1ccc(/C=C/C(=O)c2cc(Br)ccc(=O)c2O)cc1 182%

inhibition, inactive:
CCCn1nc2cc(C(=O)NCc3ccccc3)ccc2c1OCC 3.43%
O=C(Nc1cccc(-c2cscn2)c1)C1CCN(Cc2ccsc2)CC1 4.95%
O=C(CN1C(=O)CCC1=O)Nc1ccc(S(=O)(=O)N2CCOCC2)cc1 1.75%
C=C(C)CNC(=S)/N=c1\scc(C)n1CC 3.02%
NC(=O)C[n+]1cccc(C(N)=O)c1 -3.37%
CNc1nccc(-c2ccc(Cl)cc2)c1C#N -1.28%
COC(=O)CSc1nc2ccccc2c(=O)n1Cc1ccccc1 2.39%
O=S(=O)(NC1CC1)c1ccc2c3c(cccc13)CC2 -8.67%
CC(CC(=O)N1CCN(S(=O)(=O)c2ccccc2)CC1)n1cncn1 (configuration not stated) 0.88%
COc1ccc(C2=CC(c3cccc(OC)c3)n3nnnc3N2)cc1 (configuration not stated) -1.03%
CCn1c(SCC(=O)NC2CCCC2)nnc1-c1ccoc1C -2.52%
COC(=O)c1ccc(CSc2ccc(S(=O)(=O)N3CCCCC3)cn2)cc1 -0.0946%
COc1ccc(/C=C(/NC(=O)c2ccco2)C(=O)Nc2ccc(C(C)=O)cc2)cc1 3.73%
COC(=O)Cc1csc(/N=C/c2c(O)n(-c3cccc(C(F)(F)F)c3)c(=O)c3ccccc23)n1 -3.9%
Cc1cccc(C)c1NC(=O)C1(N(C(=O)c2ccccn2)c2ccc(O)cc2)CCCCC1 -0.134%
CCOC(=O)N1CCN(CCC(=O)Nc2cc(OC)ccc2OC)CC1 -0.496%
O=C(CCCOc1ccccc1)NNC(=O)c1ccc(Cl)cc1 3.13%
COc1ccc(C)cc1NC(=O)CSc1ccc(Cl)cc1 -4.45%
CCc1ccc2nc3sc(C(=O)Nc4nnc(CC)s4)c(N)c3cc2c1 -1.19%
Cc1noc(C)c1COc1ccc(C(=O)NCCOc2ccccc2)cc1 2.1%
O=C(CNC(=O)c1ccc(-c2ccccc2)cc1)OCc1ccc(Cl)cc1 -3.98%
Cc1noc(C)c1S(=O)(=O)N(C)C[C@H]1Oc2ccc(NC(=O)C3CC3)cc2C(=O)N([C@H](C)CO)C[C@@H]1C 3.05%
COc1ccc(C(=O)COC(=O)C(O)c2ccccc2)c(OC)c1 (configuration not stated) -6.19%
COC(=O)C(C)n1cnc2c(nnn2-c2ccc(F)cc2)c1=O (configuration not stated) -1.75%
CN(CC(=O)NCCc1ccc(S(N)(=O)=O)cc1)CC(=O)Nc1ccc(Cl)cc1 -9.65%
CC(=O)Nc1ccc(S(=O)(=O)Nc2ccc(N3CCCCC3)cc2)cc1 0.693%
COc1cc(NC(=O)COC(=O)c2cnc(C)cn2)c(C)cc1[N+](=O)[O-] 0.629%
O=S(=O)(NC1CCCCC1N1CCC(O)CC1)c1ccc(Cl)cc1 (configuration not stated) -2.17%
CC1=C(C(=O)OCc2ccccc2)C(c2ccco2)n2ncnc2N1 (configuration not stated) -3.53%
COc1ccc(C(=O)n2nc(C)c(Br)c2C)cc1OC 2.73%
COCCCNC(=O)Cc1ccc(-n2c(C)nc3cccnc32)cc1 -0.715%
O=C(CSC1=Nc2ccccc2C2=NC(CC(=O)NCc3ccco3)C(=O)N12)NCc1ccco1 (configuration not stated) -2.02%
Cc1c(C(C)CCCO)oc(=O)c2c1Oc1c(C)c(C(C)C[C@@H](C)O)oc(=O)c1C2 (some centres not stated) -3.56%
CC(=O)c1ccc(S(=O)(=O)NC2CC(=O)N(c3ccc4c(c3)OCCO4)C2)cc1 (configuration not stated) -5.02%
CCCn1nc(Oc2nc(NC(C)C)nc(N(C)C)n2)ccc1=O -2.39%
CCCN(CCC)CC(O)COc1ccccc1C(=O)Nc1ccccc1 (configuration not stated) -2.37%
O=C(COc1nc2ccccc2nc1N1CCOCC1)NCC(F)(F)F 0.0185%
Cc1noc(C)c1COc1ccccc1C(=O)N(C)CC(=O)Nc1cccc(F)c1 0.0499%
CCC1=C(OC(=O)N(CC)CC)N2C(=O)OC(=NCCc3c[nH]c4ccccc34)[C@]2(C)[C@H]2C1=CC[C@H]1C(=O)N(CC)C(=O)[C@H]12 1.67%
O=c1[nH]n2c(=O)c3c([nH]c2c1N=Nc1ccccc1)CCC3 -4.38%
